Data reported in PubChem BioAssay (NCI).
The panel holds about 83,000 compounds, 20% with a hit somewhere; the sample as a whole holds those more often.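 The test compound was applied at a single concentration to cells in 96-well plates for 48 hours, and percent growth was recorded.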 Values without a mark were called inactive. Activity calls are given as the source filed them. The calls were made as follows: active = growth percent below 10; inactive = the rest.

What was measured:
Assay in all cases: NCI-60 one-dose screen, 48 h (100 = growth as untreated, 0 = no growth, -100 = all killed)
Details in all cases: 10 µM unless noted
NCI-H23 lung = test system: NCI-H23 lung
NCI-H226 lung = test system: NCI-H226 lung
NCI-H322M lung = test system: NCI-H322M lung
HOP-62 NSCLC = test system: HOP-62 NSCLC
NCI-H460 lung = test system: NCI-H460 lung
HOP-92 NSCLC = test system: HOP-92 NSCLC
NCI-H522 lung = test system: NCI-H522 lung
A549/ATCC NSCLC = test system: A549/ATCC NSCLC
786-0 renal = test system: 786-0 renal
COLO 205 colon = test system: COLO 205 colon
DU-145 prostate = test system: DU-145 prostate
K-562 leukemia = test system: K-562 leukemia
MALME-3M melanoma = test system: MALME-3M melanoma
MDA-MB-231 breast = test system: MDA-MB-231 breast
RXF 393 renal = test system: RXF 393 renal
SF-268 CNS = test system: SF-268 CNS
SF-295 CNS = test system: SF-295 CNS
SF-539 CNS = test system: SF-539 CNS
UACC-257 melanoma = test system: UACC-257 melanoma
M14 melanoma = test system: M14 melanoma

| Structure (SMILES) | growth (NCI-H23 lung) | growth (NCI-H226 lung) | growth (NCI-H322M lung) | growth (HOP-62 NSCLC) | growth (NCI-H460 lung) | growth (HOP-92 NSCLC) | growth (NCI-H522 lung) | growth (A549/ATCC NSCLC) | growth (786-0 renal) | growth (COLO 205 colon) | growth (DU-145 prostate) | growth (K-562 leukemia) | growth (MALME-3M melanoma) | growth (MDA-MB-231 breast) | growth (RXF 393 renal) | growth (SF-268 CNS) | growth (SF-295 CNS) | growth (SF-539 CNS) | growth (UACC-257 melanoma) | growth (M14 melanoma) |
| --- | --- | --- | --- | --- | --- | --- | --- | --- | --- | --- | --- | --- | --- | --- | --- | --- | --- | --- | --- | --- |
| COC(=O)CNS(=O)(=O)c1ccc2c(c1)Cc1cc(S(=O)(=O)NCC(=O)OC)ccc1-2 | 107% | 89.9% | 106% | 97.8% | 105% | 99.6% | 95.7% | 99.7% | 105% | 107% | 113% | 100% | 100% | 105% | 108% | 102% | 100% | 97.2% | 97.6% | 103% |
| O=C(Nc1ccc2[nH]c3ccccc3c2c1)c1ccccc1Cl | 67.7% | 81.1% | 56.4% | 45.1% | 22.5% | 76.1% | 15.7% | 40.5% | 62.1% | 14% | 75% | 10% (active) | 35.3% | 40.3% | 26.5% | 63% | 10.7% | 51.7% | 83.1% | 26.2% |
| COc1ccc(C2=NN(C=O)C(c3ccc(OS(=O)(=O)c4ccc(C)cc4)c(OC)c3)C2)cc1 (stereo not given) | 37.8% | 67.4% | 99.9% | 61.3% | 62.8% | 32.8% | 21.3% | 42.6% | 78.1% | 63.3% | 72.8% | 16% | 45.9% | 56.4% | 82.7% | 68.7% | 41.6% | 66.9% | 42.9% | 58.8% |
| COc1cc(C)c2c(=O)c3c(oc2c1)C(=O)c1c(O)c(OC)cc(O)c1C3=O | -2.42% (active) | 30.7% | 14.2% | 25.7% | 1.04% (active) | -32% (active) | -48.3% (active) | 7.31% (active) | 20% | 109% | 26.8% | -23.8% (active) | -23.8% (active) | -0.877% (active) | 13.1% | 21.5% | 25.7% | 5.8% (active) | 54% | 19.3% |
| Cc1cc(C)c2c(n1)sc1c(Nc3ccc(O)cc3)ncnc12 | 9.96% (active) | 32.4% | 46.2% | 18.5% | 10.1% | 35.5% | 32.4% | 26.7% | 12.6% | 33% | 21.3% | 45.1% | 63.9% | 59% | 32% | 19.3% | 18.3% | 3.84% (active) | 38.7% | -21.5% (active) |
| O=C(OCc1ccc2c(Br)cc(Br)c(O)c2n1)c1cc2ccccc2[nH]1 | -27.4% (active) | -66.5% (active) | 51.6% | 13.7% | -38.7% (active) | -66.4% (active) | -74.2% (active) | 14.5% | -78.2% (active) | -74% (active) | -91.6% (active) | 1.14% (active) | -85.5% (active) | -81.9% (active) | -91.4% (active) | -51.5% (active) | 68.5% | -96.3% (active) | -64.6% (active) | -64.7% (active) |
| CC[C@H](Nc1nc(N)nc(N)c1Cl)c1nc2cccc(NCc3ccc(C(=O)NO)cc3)c2c(=O)n1-c1ccccc1 | -71.6% (active) | 4.53% (active) | 35.8% | 11.6% | 1.8% (active) | -15.7% (active) | -13.5% (active) | -4.67% (active) | 3.36% (active) | -20.1% (active) | -0.88% (active) | 3.11% (active) | 20.2% | -10.8% (active) | -52.5% (active) | 4.81% (active) | 13.2% | -74.2% (active) | -0.0784% (active) | -13% (active) |
| Nc1ccc(N(O)/C=C2\C=CC=CC2=O)cc1N | 82.7% | 103% | 110% | 95.7% | 119% | 91.3% | 72.7% | 94.4% | 92.3% | 114% | 121% | 93.5% | 101% | 85.9% | 98.2% | 107% | 112% | 101% | 98.7% | 101% |
| CC(=O)Nc1nonc1-c1nc2ccccc2n1Cc1ccc(C(C)(C)C)cc1 | 86.7% | 76.6% | 83% | 101% | 79.3% | 57.1% | 85.1% | 72.2% | 70.2% | 98.5% | 79.9% | 30.2% | 90.5% | 92.8% | 65.8% | 67.2% | 79.6% | 89% | 92% | 92% |
| COc1cc(C2CC(c3ccc(Nc4ccnc5cc(Cl)ccc45)cc3)=NN2c2ccccc2)cc(OC)c1OC (stereo not given) | 84.4% | 83.6% | 91.2% | 72.8% | 68.9% | 52.5% | 53% | 64.6% | 76.1% | 74.1% | 79.1% | 19.1% | 45.6% | 77.5% | 76.3% | 70.6% | 57.7% | 77% | 84.7% | 55.5% |
| CCOc1ccc([C@@H]2[C@@H](Oc3ccccc3)C(=O)N2c2cc(OC)c(OC)c(OC)c2)cc1 | 23.9% | 41.5% | 38.6% | 27.4% | 7.32% (active) | 63.3% | 10.5% | 23.1% | 10.1% | -47.2% (active) | 12.5% | 6.3% (active) | 71.8% | 10.1% | 14.1% | 33.9% | 13.1% | -12.9% (active) | 73.7% | 4.74% (active) |
| COc1ccc(C2C3CCc4ccccc4C3=NN2C(=O)c2cc(OC)c(OC)c(OC)c2)cc1O (stereo not given) | 98% | 89.1% | 86.2% | 92.8% | 108% | 84.2% | 81.8% | 102% | 106% | 113% | 111% | 52.7% | 77.2% | 103% | 56.8% | 105% | 91.2% | 101% | 110% | 101% |
| COc1ccc(C2CC(c3ccc(Nc4ccnc5cc(Cl)ccc45)cc3)=NN2c2ccccc2)cc1 (stereo not given) | 97.7% | 102% | 100% | 106% | 85.6% | 68.5% | 90.6% | 85.8% | 100% | 86.5% | 105% | 67.9% | 94.4% | 103% | 109% | 108% | 107% | 88.2% | 97.4% | 99.6% |
| COc1ccc(C(=O)/C=C/c2cn(-c3ccccc3)nc2-c2cccc(Nc3ccnc4cc(Cl)ccc34)c2)cc1 | 101% | 95.4% | 101% | 103% | 96.6% | 64.9% | 96.7% | 95.3% | 99.5% | 102% | 86.5% | 85.9% | 57.4% | 70.8% | 95.2% | 89.3% | 106% | 103% | 90.1% | 110% |
| COc1cc(C(=O)/C=C/c2cn(-c3ccccc3)nc2-c2cccc(Nc3ccnc4cc(Cl)ccc34)c2)cc(OC)c1OC | 100% | 98.1% | 88.1% | 78.2% | 90.5% | 73.3% | 106% | 91.5% | 89% | 88.9% | 76.9% | 59.5% | 73% | 62.9% | 86.7% | 93.6% | 117% | 98% | 111% | 100% |
